# Assay results taken from PMC4336329 (PLoS ONE, 2015).
# The whole screen tested about 310,000 compounds, of which about 14,000 (4.5%) showed an effect of 50% or more. The effect is printed as a negative number. The sample holds strong results, similar compounds and a random draw of the others, so the mix is not that of the screen.
# Biological target: human ether-à-go-go-related gene (hERG) potassium channel (human, UniProt Q12809)
# Assay: primary screen, population patch clamp on CHO cells stably expressing hERG; higher = less effect of the substance
# 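Also: peak tail current of the secondary pulse compared with the same well before compound.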
# Chain of human ether-à-go-go-related gene (hERG) potassium channel (Q12809 whole entry, looked up): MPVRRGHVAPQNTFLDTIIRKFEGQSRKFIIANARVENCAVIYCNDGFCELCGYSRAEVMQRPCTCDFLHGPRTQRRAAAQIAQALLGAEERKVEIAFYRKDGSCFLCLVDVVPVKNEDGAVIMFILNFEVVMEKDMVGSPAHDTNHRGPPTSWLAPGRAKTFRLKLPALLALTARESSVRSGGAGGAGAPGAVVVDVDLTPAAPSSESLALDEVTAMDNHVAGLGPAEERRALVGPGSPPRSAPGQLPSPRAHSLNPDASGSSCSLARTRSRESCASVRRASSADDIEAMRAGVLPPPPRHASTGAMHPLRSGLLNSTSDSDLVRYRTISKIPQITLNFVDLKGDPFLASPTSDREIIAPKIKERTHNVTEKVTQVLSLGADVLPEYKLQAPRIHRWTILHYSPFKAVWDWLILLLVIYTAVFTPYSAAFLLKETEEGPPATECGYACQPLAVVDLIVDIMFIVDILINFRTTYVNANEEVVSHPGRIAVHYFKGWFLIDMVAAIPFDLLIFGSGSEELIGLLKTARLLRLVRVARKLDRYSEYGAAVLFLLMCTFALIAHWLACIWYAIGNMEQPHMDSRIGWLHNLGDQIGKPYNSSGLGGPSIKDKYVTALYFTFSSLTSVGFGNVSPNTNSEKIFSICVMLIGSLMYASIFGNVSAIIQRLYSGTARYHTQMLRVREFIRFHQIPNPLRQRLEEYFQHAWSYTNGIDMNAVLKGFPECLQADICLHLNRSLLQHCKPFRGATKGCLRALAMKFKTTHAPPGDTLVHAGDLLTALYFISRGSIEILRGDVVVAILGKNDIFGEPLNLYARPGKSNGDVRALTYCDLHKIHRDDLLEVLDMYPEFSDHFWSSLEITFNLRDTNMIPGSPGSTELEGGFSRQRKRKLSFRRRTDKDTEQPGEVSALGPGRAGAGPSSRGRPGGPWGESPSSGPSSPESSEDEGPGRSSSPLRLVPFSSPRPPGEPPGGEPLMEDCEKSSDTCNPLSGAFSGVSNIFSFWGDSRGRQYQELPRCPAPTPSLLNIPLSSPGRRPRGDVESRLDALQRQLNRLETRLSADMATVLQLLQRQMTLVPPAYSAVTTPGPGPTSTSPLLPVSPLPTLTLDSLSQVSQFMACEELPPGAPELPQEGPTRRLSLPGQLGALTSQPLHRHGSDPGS
row,SMILES,"hERG current change (%, negative = inhibition) at 10uM"
1,Cc1ccc(OCc2cc(C(=O)NCC(C)(C)N3CCOCC3)no2)cc1C,-45.8%
2,COc1ccc(CC(=O)Nc2cc(C)ccc2O)cc1OC,4.22%
3,CCC1CCCCN1C(=O)c1ccc2c(c1)C(=O)N(c1ccc(C)cc1)C2=O (stereo not drawn),-8.83%
4,CCn1c(CCCOc2ccc(Cl)cc2Cl)nnc1SCC(=O)Nc1cc(F)ccc1C,-13.1%
5,Br.CCCCCCC1CC(CSC(=N)N)OC1=O (stereo not drawn),-52.1%
6,CCOC(=O)c1cnc(SC)nc1Oc1cccc(NS(=O)(=O)c2ccc(F)cc2)c1,-71.2%
7,Cc1ccc(Cl)c2sc(N3CCN(C(=O)c4ccco4)CC3)nc12,-10.3%
8,COC(=O)C1(CC2CC(c3ccccc3)=NO2)CCN(C(=O)OC(C)(C)C)CC1 (stereo not drawn),-11.4%
9,O=C(NCCc1ccccc1)C(=O)NCC1CCCN1S(=O)(=O)c1cccs1 (stereo not drawn),-22.7%
10,[Br-].c1ccc(-c2cn(-c3ccccc3)c3[n+]2CCS3)cc1,-5.74%
11,CCn1ccnc1CN(C)Cc1cn(-c2cccc(C)c2)nc1-c1cccc(F)c1,-18.3%
12,CCOc1ccc(Br)cc1S(=O)(=O)Nc1ccc(C(=O)OCC(=O)N(C)c2ccccc2)cc1,12.7%
13,COc1ccc(C2CC(c3ccc(OC)cc3)n3nc(NC(=O)c4ccco4)nc3N2)cc1 (stereo not drawn),-19.2%
14,CC(C)OCCCNC(=O)C1CCC(CNS(=O)(=O)c2ccccc2)CC1 (stereo not drawn),-7.62%
15,Cc1ccc(C)c(-n2cc(CN3CCN(C(=O)c4ncn[nH]4)CC3)c(-c3ccccc3)n2)c1,-30.7%
16,Cc1cc(C)c(S(=O)(=O)NCC(c2cccnc2)N2CCN(Cc3ccccc3)CC2)c(C)c1 (stereo not drawn),-69.5%
17,CCOC(=O)C1(O)CC(C)=NN1C(=O)c1cccc(Br)c1 (stereo not drawn),25.9%
18,N#Cc1nc(COc2ccc(Cl)cc2)oc1N1CCN(Cc2ccccc2)CC1,-1.08%
19,CC(C)C(C(=O)Nc1sc2c(c1C#N)CCCCC2)N1C(=O)c2ccccc2C1=O (stereo not drawn),4.7%
20,CCOc1ccc(CN(C)CC(=O)Nc2cccc(C)c2)cc1OC,-77%
21,O=C(/C=C/c1ccc(OCc2c(F)cccc2Cl)cc1)N1CCOCC1,-30.1%
22,COc1ccc(OCC(O)CN(C)C(=O)C(C)Oc2ccccc2)cc1 (stereo not drawn),6.31%
23,COc1ccc(C2c3c(ncn(CCCO)c3=N)Oc3ccc4ccccc4c32)cc1OC (stereo not drawn),-28.8%

row,SMILES,"hERG current change (%, negative = inhibition) at 10uM"
1,O=C(Cn1nnc(-c2ccccc2-n2cnnn2)n1)NCc1ccccc1,-5.93%
2,Cc1sc(N)c(C(=O)c2ccccc2)c1C,9.41%
3,CC(C)N(C(=O)N1CCC(c2nc(-c3ccncc3)no2)CC1)C(C)C,-15.3%
4,Cc1cc(C(F)F)n2ncc(C(=O)NCCc3ccccc3Cl)c2n1,-56.7%
5,O=[N+]([O-])c1cccnc1S(=O)(=O)c1ccccc1,15.9%
6,O=C(Cn1c(=O)oc2ccccc21)N1CCCC1,14.4%
7,CCC(CC)c1nnc(NC(=O)C2CCN(C(=O)c3ccco3)CC2)s1,20.1%
8,CC(/C=N/NC(=O)c1nn(C)c(C)c1Br)=C\c1ccccc1,-53.8%
9,CCC(C)c1ccccc1OCCCN(C)Cc1ccccc1 (stereo not drawn),-27%
10,COc1ccccc1CCNS(=O)(=O)c1cn(C)nc1C,1.14%
11,Cc1ccc(CSCC(=O)N2CCN(c3ccccc3)CC2)cc1,-9.06%
12,CCc1ccccc1S(=O)(=O)Cc1ccc(C(=O)NCC2CCCO2)o1 (stereo not drawn),-23%
13,O=C(Nc1cc(S(=O)(=O)N2CCCCC2)ccc1Cl)c1ccncc1,-50.2%
14,COCCOc1cc(N)c(Cl)cc1Cl,15.5%
15,Cc1ccc(NC(=O)C(C)OC(=O)Cn2cnc3ccccc3c2=O)cc1 (stereo not drawn),-12.4%
16,O=C(CN1CCN(c2ccc(F)cc2)CC1)Nc1ccccc1Br,12.5%
17,NC(=O)C(=O)N/N=C/c1c2ccccc2cc2ccccc12,-11.1%
18,Cc1ccc(S(=O)(=O)c2ncccc2N)cc1,12.4%
19,CCOc1ccc(OCCOCCN2CCCC2)cc1.O=C(O)C(=O)O,0.376%
20,Cc1cccc(NC(=O)c2ccc(S(=O)(=O)N3CCCCC3)cc2)n1,-6.69%
21,COCCn1nc2cc(C(=O)NCc3cc(C(F)(F)F)cc(C(F)(F)F)c3)ccc2c1OC,21.8%
22,COc1ccc(S(=O)(=O)Cc2ccc(C(=O)N3CCN(c4ccc(Cl)cc4)CC3)o2)cc1,-55.5%
